According to PubChem BioAssay AID540276 (National Center for Advancing Translational Sciences (NCATS), 2011):
About 5,400 (1.8%) of roughly 300,000 compounds were called active. Roughly 28% stayed inconclusive and do not appear here. The call rests on the fitted dose curve; tested in HEK293 cells. The list comes from a sample in which actives are over-represented; it also holds similar structures and randomly drawn compounds. A call without a number means that no potency is given here.
Potency means the concentration at half of the fitted maximal effect.

Assay: qHTS for inhibitors of binding or entry into cells for Marburg Virus
Details: Marburg virus pseudotyped entry inhibition, cell reporter; series mostly up to 37.8 µM
In the case of `COc1ccc(/C=C/C(=O)OCC(=O)NC2CCCCCC2)cc1OC`, the Potency is reported as “inactive”. For `CCN(CCCNC(=O)c1cc2c(=O)n(CC)c3ccccc3c2s1)Cc1ccccc1`, the Potency was 4.47 µM (active). With `COc1ccc2[nH]c3c(c2c1)CCN(C(=O)CCC1CCCC1)C3c1ccc(F)cc1` (stereo not given) the Potency was 0.631 µM (active). In the case of `COc1ccc(CNC(=O)C(C)NCc2ccccc2Cl)cc1` (stereo not given), the Potency is reported as “inactive”. For `O=C(O)[C@@H]1CCCN1c1ncnc2sc3c(c12)CCC3`, the Potency was “inactive”. In the case of `COc1ccc(C2=NC3(CCCCC3)N(CC(=O)Nc3ccc(C(C)C)cc3)C2=O)cc1`, the Potency is reported as 11.2 µM (active). For `COc1ccc(OCC(O)CNCCNc2nccc(C(F)(F)F)n2)cc1` (stereo not given), the Potency was “inactive”. For `Nc1ncnc2c1cnn2C1CC(O)C(CO)O1` (stereo not given), the Potency was “inactive”. In the case of `O=C(CC(=O)Nc1ccc(Cl)c(Cl)c1)N/N=C/c1ccc(O)cc1`, the Potency is reported as “inactive”. For `CC(=O)OC(C(=O)NC1CCCCC1)c1ccccc1` (stereo not given), the Potency was “inactive”. With `O=C(Nc1ccc(Cl)c(Cl)c1)c1ccccc1NC(=O)C1CC=CCC1C(=O)O` (stereo not given) the Potency was “inactive”. With `CC1CC(C)CN(CCC(=O)Nc2ccc3c(c2)CCC3)C1` (stereo not given) the Potency was 7.3 µM (active). For `CCCCCN(C(=O)CCC(=O)OCC(=O)NC1CCC(C)CC1)c1c(N)n(CCCC)c(=O)[nH]c1=O` (stereo not given), the Potency was “inactive”. In the case of `CCOC(=O)C1CCCN(C(=O)C2CCN(S(=O)(=O)c3ccc(Cl)c(C(F)(F)F)c3)CC2)C1` (stereo not given), the Potency is reported as “inactive”. For `Cc1ccc(/C=N/NC(=O)C2=NNC(c3ccccc3)(c3ccccc3)C2)c(O)c1`, the Potency was 8.91 µM (active). In the case of `COc1ccc(C)cc1N(CC(=O)N1CCCC1)S(=O)(=O)c1ccccc1`, the Potency is reported as “inactive”. In the case of `COCCNc1nc(N)c([N+](=O)[O-])c(N2CCCCCC2)n1`, the Potency is reported as “inactive”. With `CCc1noc(C)c1C(=O)N1CCCC(N2CCN(c3ccc(F)cc3)CC2)C1` (stereo not given) the Potency was “inactive”. For `Cc1cc(C)cc(OCC(=O)Nc2nc3ccc([N+](=O)[O-])cc3s2)c1`, the Potency was “inactive”. With `O=C(COC(=O)c1c2c(nc3ccccc13)/C(=C\c1cccs1)CCC2)Nc1ccccc1Cl` the Potency was “inactive”. For `CC[C@@H]1Cc2cc(O)ccc2C2=C1c1ccc(O)cc1C[C@H]2CC`, the Potency was 35.5 µM (active). With `N#Cc1ccc(C(c2nnnn2CCc2ccccc2)N2CCCCCC2)cc1` (stereo not given) the Potency was 20.6 µM (active). For `O=c1c2cc3c(=O)n(CC4CCCO4)c(=O)c3cc2c(=O)n1CC1CCCO1` (stereo not given), the Potency was “inactive”. With `O=C(NC(Cc1ccccc1)C(=O)N1CCCC(C(F)(F)F)C1)c1ccccc1` (stereo not given) the Potency was “inactive”. With `COc1ccc(OC)c(C(c2nnnn2C(C)(C)C)N2CCc3ccccc3C2)c1` (stereo not given) the Potency was 12.6 µM (active). In the case of `O=C1CCCN1C(=O)COc1ccc([N+](=O)[O-])cc1`, the Potency is reported as “inactive”. In the case of `CCCc1cc(=O)[nH]c(SCC(=O)Nc2ccc(S(=O)(=O)N3CCCC3)cc2)n1`, the Potency is reported as “inactive”. For `COCCCn1c(SCC(=O)Nc2ccccc2)nnc1-c1ccncc1`, the Potency was “inactive”. In the case of `Cc1cc(O)cc(O)c1C(=O)Cc1cnn(-c2ccccc2)c1`, the Potency is reported as “inactive”. With `CCCC(O)(c1ccccc1)C(c1ccccc1)c1ccccn1` (stereo not given) the Potency was “inactive”. With `COc1ccc(CCn2ccc(O)c(Cc3ccc(Cl)cc3Cl)c2=O)cc1OC` the Potency was 3.98 µM (active). With `COc1ccc2[nH]c(=O)c(CN(Cc3cccnc3)S(=O)(=O)c3ccccc3F)cc2c1` the Potency was 2.82 µM (active). In the case of `COc1cc(/C=C2/C(=O)NN(c3ccc(F)cc3)C2=O)cc([N+](=O)[O-])c1O`, the Potency is reported as 3.55 µM (active). With `Nc1nc(Nc2ccccc2)nc(NCCO)c1[N+](=O)[O-]` the Potency was “inactive”. In the case of `Cc1ccc(S(=O)(=O)c2cc3c(=O)n4cccc(C)c4nc3n(CCc3ccccc3)c2=N)cc1C`, the Potency is reported as “inactive”. For `Cc1ccc(NC(=O)CCCNC(=O)c2ccc(Cl)cc2)cc1S(=O)(=O)N1CCCCC1`, the Potency was “inactive”. For `COCCn1cnc2c1c(=O)n(Cc1ccc(Br)cc1)c(=O)n2Cc1ccccc1`, the Potency was “inactive”. In the case of `COc1ccccc1CNC(=O)c1ccc(SC)cc1OC`, the Potency is reported as “inactive”. For `Clc1ccc(CN2CCCCCC2)cc1Cl`, the Potency was “inactive”. In the case of `CCN(CC(=O)Nc1ccc(OC)cc1)C(=O)c1ccc(=O)n(Cc2ccccc2)n1`, the Potency is reported as “inactive”. In the case of `COc1ccc(S(=O)(=O)NCc2cccnc2)cc1NC(=O)c1ccc(C)cc1`, the Potency is reported as “inactive”. With `Cc1cc(C)c(C)c(S(=O)(=O)Nc2cccnc2)c1C` the Potency was “inactive”. With `O=C(CCn1nnnc1CN1CCOCC1)N1CCC(c2ccccc2Cl)C1` (stereo not given) the Potency was “inactive”. With `COC(=O)Cc1ccc(NC(=S)NCc2ccccc2)cc1` the Potency was “inactive”. In the case of `COc1ccccc1C(=O)N(C1=NC(C)CS1)c1ccc(Cl)cc1` (stereo not given), the Potency is reported as “inactive”. With `COc1ccc(CNC(=O)c2cc3c(=O)[nH]c4ccccc4c3s2)cc1` the Potency was “inactive”. For `CC(=O)C1=C(C)NC(=O)NC1c1ccc2c(c1)OCO2` (stereo not given), the Potency was “inactive”. With `Cc1nnc(NC(=O)C(c2ccccc2)c2ccccc2)s1` the Potency was “inactive”. For `CC1(C)C(C=C(Cl)Cl)C1C(=O)N(Cc1ccc(Cl)cc1)C1CCS(=O)(=O)C1` (stereo not given), the Potency was 12.6 µM (active). In the case of `COc1ccccc1NC(=O)N(O)C1(C#N)CCCCC1`, the Potency is reported as “inactive”. For `CCOC(=O)C1CCN(S(=O)(=O)c2ccc3c(c2)N(C(C)=O)CCO3)CC1`, the Potency was “inactive”. For `Cc1cc(C)nc(Nc2cc([N+](=O)[O-])ccc2C)n1`, the Potency was “inactive”. For `CC(=O)c1c(O)c(C)c(O)c(Cc2c(O)c3c(c(C(=O)/C=C\c4ccccc4)c2O)OC(C)(C)C=C3)c1O`, the Potency was 3.16 µM (active). For `CCOC(=O)CCC(NC(=O)c1ccc(CNc2nc3cc(C(F)(F)F)ccc3nc2C(=O)OCC)cc1)C(=O)OCC` (stereo not given), the Potency was “inactive”. With `Cc1cccc(N=C2NN=C(c3c[nH]c4ccccc34)CS2)c1` the Potency was “inactive”. With `CN1CCOC1c1ccc(C2OCCN2C)cc1` (stereo not given) the Potency was “inactive”. With `O=C(O)c1ccc(Cn2cnc3c(=S)nc[nH]c32)cc1` the Potency was “inactive”. In the case of `CCCn1c(NCc2ccccc2F)nc2ccccc21`, the Potency is reported as “inactive”. With `CCCC(CNC(=O)COC(=O)C1=NNC(=O)CC1)c1ccc(Cl)cc1Cl` (stereo not given) the Potency was “inactive”. For `CCOc1ccc(CCNC(=O)COC(=O)c2ccc(F)c(S(=O)(=O)N3CCOCC3)c2)cc1OCC`, the Potency was “inactive”. In the case of `COc1ccc(Br)cc1CN(C)C(=O)C1CC(=O)N(C2CCCC2)C1` (stereo not given), the Potency is reported as “inactive”. With `O=C(COC(=O)c1cccc(Cl)c1)NC(=O)NCc1ccccc1` the Potency was “inactive”. For `COC(=O)CC(CC(=O)OC)n1cccc1`, the Potency was “inactive”. In the case of `Cc1cc(NC(=O)c2cc3ccccc3o2)no1`, the Potency is reported as “inactive”. For `O=C1N=CC(F)C(=O)N1` (stereo not given), the Potency was “inactive”. In the case of `O=C(OCCOCn1cc(Br)c(=O)[nH]c1=O)c1ccccc1`, the Potency is reported as “inactive”. With `O=C(CN1CCN(C(=O)C2CCCO2)CC1)Nc1c(Cl)cccc1Cl` (stereo not given) the Potency was “inactive”. In the case of `O=C(O)c1cc2c(cc1NC(=O)c1c(F)cccc1Cl)OCCCO2`, the Potency is reported as “inactive”. For `CCN(CCCNC(=O)CSc1cc(=O)n(C)c2cc(Cl)ccc12)Cc1ccccc1`, the Potency was 11.2 µM (active). With `COc1ccc(CCNC(=O)CCCn2c(=O)c3ccccc3n(Cc3ccc(F)cc3Cl)c2=O)cc1OC` the Potency was “inactive”. In the case of `COCCCNCCOCCOc1ccc(Cl)cc1Br`, the Potency is reported as 11.6 µM (active). With `Cc1cc(S(=O)(=O)N2CCOCC2)ccc1OCC(=O)N1CCOCC1` the Potency was “inactive”. With `O=C(OCCOc1ccccc1F)c1cc(S(=O)(=O)N2CCOCC2)ccc1F` the Potency was “inactive”. With `O=C(CCc1ccc(S(=O)(=O)N2CCOCC2)cc1)Nc1ccc2ccccc2c1` the Potency was “inactive”. For `COC(=O)CN(C(=S)Nc1ccc(Cl)cc1)C1CC(=O)N(c2ccc(OC)cc2)C1=O` (stereo not given), the Potency was “inactive”. For `C/C(=N/OC(=O)c1ccc(Br)cc1)c1ccc(C)cc1`, the Potency was “inactive”. For `CCCCN1C2CCC1CC(OC(c1ccc(F)cc1)c1ccc(F)cc1)C2` (stereo not given), the Potency was 3.55 µM (active). For `CN(CC(=O)NCc1cccnc1)S(=O)(=O)c1cc(Cl)ccc1Cl`, the Potency was “inactive”. In the case of `O=C(Nc1ccc(S(=O)(=O)N2CCOCC2)cc1)C1CCN(S(=O)(=O)c2ccc(Cl)cc2)CC1`, the Potency is reported as “inactive”. With `Cc1cccc(N(C)C(=O)c2cc3c(=O)[nH]c4ccc(C)cc4c3s2)c1` the Potency was 3.55 µM (active). For `O=C1CC(c2ccccc2)C(=O)N2C(=O)CC(c3ccccc3)C(=O)N12` (stereo not given), the Potency was “inactive”. With `COc1ccc(CC(=O)NC(C)c2ccc(Cl)c(Cl)c2)cc1S(=O)(=O)N1CCOCC1` (stereo not given) the Potency was “inactive”. For `Cn1c(CNC(=O)C(C)(C)C)nc2ccccc21`, the Potency was “inactive”. For `Cc1ccc(C(=O)NNC(=O)c2ccncc2)cc1S(=O)(=O)N1CCCCC1`, the Potency was “inactive”. In the case of `Cc1ccc(C)c(NC(=O)c2cc(-c3cc(C)cc(C)c3O)n[nH]2)c1`, the Potency is reported as “inactive”. In the case of `Cc1ccc(NS(=O)(=O)c2cccs2)cc1S(=O)(=O)N1CCCCCC1`, the Potency is reported as 10 µM (active). For `COc1ccccc1NC(=O)CCC(=O)N1CC(C)Oc2ccc(C)cc21` (stereo not given), the Potency was “inactive”. For `O=C(NCC(=O)N1CCN(c2ccccc2F)CC1)c1cccs1`, the Potency was “inactive”. In the case of `CCCCn1c(N)c(N(CCC(C)C)C(=O)CC2OC(=O)c3ccccc32)c(=O)[nH]c1=O` (stereo not given), the Potency is reported as “inactive”. For `CC(=O)Nc1ccc(S(=O)(=O)NNC(=O)CCc2ccccc2)cc1`, the Potency was “inactive”. For `CN(Cc1ccc(F)cc1)C(=O)CN1C(=O)c2ccccc2S1(=O)=O`, the Potency was “inactive”. In the case of `CC1(C)CC2CC(C)(CN2c2ncnc3ccc(Br)cc23)C1` (stereo not given), the Potency is reported as 6.31 µM (active). With `Cc1cc(F)ccc1NC(=S)NCCc1ccccc1` the Potency was “inactive”. For `COc1cccc(C(=O)Nc2c3c(nn2-c2cccc(C)c2C)CS(=O)(=O)C3)c1OC`, the Potency was 18.3 µM (active). In the case of `CCOc1ccc(NC(=O)CN(C)C(=O)c2cccc(S(=O)(=O)N3CCCC3)c2)cc1OCC`, the Potency is reported as “inactive”. In the case of `N/C(=N\OC(=O)Nc1ccc(Cl)c(Cl)c1)c1ncc(C(F)(F)F)cc1Cl`, the Potency is reported as “inactive”. With `CSc1ncc(C(=O)Nc2ccc(C)cc2C)c(C)n1` the Potency was “inactive”. With `COc1ccc(CCNC(=S)N2CCN(S(=O)(=O)c3ccc(Cl)cc3)CC2)cc1` the Potency was “inactive”. With `Oc1ccccc1N1CCN(C(=S)NCc2ccccc2)CC1` the Potency was “inactive”. In the case of `Cc1ccc(Nc2nnc(SC(C)C(=O)NC3CC3)s2)cc1` (stereo not given), the Potency is reported as “inactive”. With `CC1=NNC(=O)C1CCC(=O)N/N=C(\C)c1ccc(Cl)cc1` (stereo not given) the Potency was “inactive”. In the case of `Oc1ccc(-n2nnnc2SCc2c(F)cccc2Cl)cc1`, the Potency is reported as “inactive”. For `COc1ccc(CNC(=O)c2cc3c(s2)-c2ccccc2OC3)cc1`, the Potency was 10 µM (active). With `COc1cccc2c1C(=O)c1c(O)c3c(c(O)c1C2=O)CC(O)(C(C)=NNC(=O)c1ccc(Cl)c(Cl)c1)CC3OC1CC(N)C(O)C(C)O1` (stereo not given) the Potency was 0.447 µM (active). With `O=C1NCC(c2ccccc2)(c2ccccc2)C(=O)N1` the Potency was “inactive”. With `COc1ccc(CCNC(=O)C(Sc2ccccn2)c2ccccc2)cc1OC` (stereo not given) the Potency was “inactive”. In the case of `Cc1c(CCO)c(=O)n(-c2ccccc2)n1S(=O)(=O)c1ccc(F)cc1`, the Potency is reported as “inactive”. In the case of `O=C(CSc1nc2ccccc2c(=O)n1CCCO)N1CCc2ccccc21`, the Potency is reported as “inactive”. With `O=C(Nc1cnn(Cc2ccc(Cl)cc2)c1)C1CCCC1` the Potency was “inactive”. With `COc1ccc(-c2csc(NC(=O)COC(=O)Cc3ccc(Cl)cc3Cl)n2)cc1` the Potency was “inactive”.
